High-throughput results (PubChem BioAssay)
KCC2 mod = KCC2 cotransporter modulators, thallium flux, primary screen, cell-based, HEK293 KCC2, FluoZin-2 fluorescence, MLSMR; Solute carrier family 12 member 5 (Homo sapiens), Q9H2X9; KCC2 cells, thallium flux FluoZin-2 fluorescence; B-score of Tl+ flux slope (higher = more flux/activation; lower = inhibition) at 10 µM; 190,000 compounds, 2.2% hits;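 active = thallium flux slope and its plate-corrected score both differing from the plate sample mean at a set confidence after two filtering rounds, in either direction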;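 note: slope of fluorescence scaled to starting intensity during 10 to 20 s after thallium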
Lmaj promast = Leishmania major promastigote growth inhibition, primary screen | Leishmania major promastigotes, resazurin fluorescence viability | AID 1063, 2008 | inhibition, % at 10 µM | 200,000 compounds, 9% hits; in the data active = inhibition above about 50%;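 note: promastigotes grown with compound for 44 hours at 28 °C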
WT yeast gro inh = growth inhibition of WT strain, primary screen, mitochondrial fusion inhibitor project, WT and mutant strains, chemical genetic. mitochondrial fusion phenotypic screen. inhibition, % at 10 µM. 190,000 compounds, 2.1% hits; in the data active = inhibition above about 58%; tested in S. cerevisiae
Calpain2 inh = inhibitors of pig calpain II, primary screen, biochemical, fluorogenic peptide substrate, 1536-well; purified calpain II, 30 min; inhibition, % at 16 µM; 220,000 compounds, 0.37% hits; AID 1236, 2008;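 active = inhibition above about 50%, limit read from the data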
ROMK mod = ROMK potassium channel modulators, primary screen, cell-based, thallium flux, MLSMR library. 130,000 compounds, 2% hits. AID 1918, 2009. B-score at 10 µM. Tet-inducible ROMK, thallium flux fluorescence; actives lie on both sides;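 active = signal ratio slope over the read window, or its plate-corrected B-score, at least 3 SD from the plate mean, either direction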;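 note: B-score of the F/F0 ratio slope over 7 to 12 s after thallium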
Target sequence (P48048 whole entry, looked up): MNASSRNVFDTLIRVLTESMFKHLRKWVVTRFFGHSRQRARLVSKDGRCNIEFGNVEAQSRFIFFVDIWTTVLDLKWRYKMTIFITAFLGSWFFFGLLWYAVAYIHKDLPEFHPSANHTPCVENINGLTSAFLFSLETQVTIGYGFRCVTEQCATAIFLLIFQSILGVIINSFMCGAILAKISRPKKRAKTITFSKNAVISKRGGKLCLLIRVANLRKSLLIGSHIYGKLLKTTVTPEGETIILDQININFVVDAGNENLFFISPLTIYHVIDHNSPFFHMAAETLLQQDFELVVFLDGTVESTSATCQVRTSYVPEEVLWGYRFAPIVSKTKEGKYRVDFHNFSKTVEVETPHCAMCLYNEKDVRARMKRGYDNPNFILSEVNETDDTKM
Numbers without * were called inactive; / = not tested or not shown. This is a sample that favours compounds with a hit; in the whole collection about 12% have one here.

SMILES | KCC2 mod | Lmaj promast | WT yeast gro inh | Calpain2 inh | ROMK mod
Cc1ccc(SCCNC(=O)/C=C/c2ccc(Cl)cc2)cc1 | -0.61 | 51* | 11 | 10 | 0.11
O=C(COc1ncnc2ccc(Br)cc12)NCc1ccco1 | -0.31 | / | / | 4 | /
Cc1cc(S(=O)(=O)N2CCN(c3c(C)cccc3C)CC2)ccc1F | -0.33 | 4 | 27 | 13 | /
CCCCn1c(=N)n(CC(=O)c2ccc([N+](=O)[O-])cc2)c2ccccc21 | 0.3 | 81* | 23 | -24 | -0.94
Cc1ccc2nc(SCC(=O)O)nc(C)c2c1 | -0.018 | -9 | -15 | -7 | /
COc1cc2c(cc1Cl)/C(=C\CCN(C)C)c1ccccc1S2 | 2 | 100* | 53 | 26 | /
Clc1ccc2nc(C3CCN(Cc4ccccc4)CC3)[nH]c2c1 | -0.42 | 88* | -1 | -13 | /
OC(COCc1ccc(Cl)cc1)CN1CCc2ccccc2C1 (stereo not given) | 1.8 | 73* | -3 | -5 | -1.5
CC1=CC(=O)C(C(C)C)=CC1=NC(=O)c1ccc(C)cc1 | -0.53 | 8 | -20 | 20 | -1.2
Cc1ccc2nc(C3CCCN3Cc3nc(CCC(C)C)no3)[nH]c2c1 (stereo not given) | 0.00027 | 20 | 31 | -15 | 0.01
c1ccc(-c2noc(CN3CCN(C(c4ccccc4)c4ccccc4)CC3)n2)cc1 | / | 4 | 75* | 9 | -0.46
Cc1ccccc1CSCc1nc2ccccc2[nH]1 | 0.56 | 9 | 56 | 7 | /
CCOC(=O)Cc1csc(NC(=O)c2ccc(C)cc2)n1 | -0.074 | -1 | 12 | 11 | -0.38
COc1ccc(OCC(O)CN2CCN(c3ccc(Cl)cc3)CC2)cc1 (stereo not given) | / | / | / | 1 | /
O=C(CCNc1cccc(C(F)(F)F)c1)c1ccco1 | / | 85* | -2 | 20 | -0.83
Cc1ccc(-n2cc(-c3ccccc3)c3c(N4CCN(C)CC4)ncnc32)cc1 | -0.17 | 27 | 62* | -30 | -1.2
CCn1c(CSCc2ccc(F)cc2)nnc1SCC(=O)N1CCN(c2ccccc2)CC1 | -2.5 | 63* | 17 | -23 | -2.4
CCOC(=O)C1(Cc2cccc(F)c2)CCN(Cc2c(C)nn(CC)c2C)CC1 | -0.42 | / | / | -3 | 0.0053
COc1ccccc1NS(=O)(=O)c1cccc(NC(=O)Nc2ccc(Cl)cc2)c1 | 0.68 | 97* | 9 | -23 | -0.012
COc1cccc(CNC(=O)c2cc3c(C)nc4ccccc4c3o2)c1 | / | 19 | 3 | -98 | /
O=C(CCc1ccc(S(=O)(=O)N2CCOCC2)cc1)N/N=C/c1ccc(O)c(O)c1O | 1.2 | -7 | -5 | -6 | -0.14
CCOC(=O)C1(CCOc2ccccc2)CCN(Cc2nccn2CC)CC1 | 0.15 | 31 | 19 | -16 | -1.3
Cc1nc2ccc(NC(=O)Cc3cccc(F)c3)cc2s1 | -0.17 | 62* | 47 | 5 | -1.3
Cc1cc(NCCCN2CCOCC2)n2nc(C)c(-c3ccccc3)c2n1 | / | 66* | 8 | -79 | 0.42
O=C(N/N=C/c1c(Cl)[nH]c2ccccc12)c1ccc2c(c1)OCCO2 | -1.9 | / | / | -13 | /
SMILES | KCC2 mod | Lmaj promast | WT yeast gro inh | Calpain2 inh | ROMK mod
COc1ccc(-c2csc(N3C(=O)C4C5c6ccccc6C(c6ccccc65)[C@@H]4C3=O)n2)cc1 (stereo not given in full) | -0.076 | -4 | 4 | -23 | -0.0083
CCN1CCN(c2cc(C)c3cc(NC(=O)c4ccc(OC)c(OC)c4)ccc3n2)CC1 | -0.012 | 55* | -1 | -65 | /
COCCCNCCCCSc1ccc(Cl)cc1 | -1 | 95* | 9 | -7 | -1.7
CC1CCc2nc(NC(=O)CN3CCN(c4ccccc4)CC3)sc2C1 (stereo not given) | 0.73 | -4 | 50 | 17 | -1.5
O=C(Nc1nc2ccccc2[nH]1)C12CC3CC(CC(C3)C1)C2 | 0.043 | 90* | 35 | 35 | -0.37
Cc1c(CCOC(=O)c2cc([N+](=O)[O-])cc([N+](=O)[O-])c2)sc[n+]1CC(=O)c1ccccc1 | 0.81 | 28 | -3 | -18 | -0.54
Cc1ccc2c(c1)C(c1ccccc1)N(C(=O)c1ccc(Br)o1)CC(=O)N2 (stereo not given) | 0.26 | 95* | -2 | -9 | /
CCN(CC)CCn1c(=S)[nH]c2cc(C(=O)N3CC=C(c4ccccc4)CC3)ccc2c1=O | -1.2 | 20 | 5 | -84 | -1.2
Cc1ccccc1Oc1cc(-n2ncc(Cl)c(Cl)c2=O)ncn1 | -1.9 | 100* | 70 | -57 | -0.24
Cc1nc(N2CCCCC2C)c2c(C)c(C(=O)Nc3cccc(C(F)(F)F)c3)sc2n1 (stereo not given) | 1.7 | 67* | 68* | -57 | 0.8
Cc1ccc(-c2csc(NC(=O)COc3ccc(N(C)S(=O)(=O)c4ccc(C)cc4)cc3)n2)cc1 | 0.64 | 90* | -15 | -43 | /
COc1ccc(-n2c(SCC(=O)N3CCc4ccccc43)nnc2-c2c[nH]c3ccccc23)cc1 | 0.52 | 4 | 16 | 1 | 1.4
CC(=O)Nc1ccccc1C(=O)C(=O)Nc1cccc(C(=O)NCC2CCCO2)c1 (stereo not given) | -0.5 | -4 | 3 | 93* | 0.23
Cc1cccc(S(=O)(=O)c2c(N)n(/N=C/c3ccccc3)c3nc4ccccc4nc23)c1 | 0.33 | 0 | -11 | -217 | 0.81
COc1ccc(C(=O)NN=C(Cc2ccccc2)Cc2ccccc2)cc1OC | 0.92 | 51* | -3 | 10 | -0.48
COc1ccc(-n2c3c(c(=O)[nH]c2=O)C(NC(C)=O)(C(F)(F)F)C(=O)N3)cc1 (stereo not given) | 1.2 | -5 | -7 | -16 | 0.071
CCC(=O)Nc1cc(ON=C(C)C)cc([N+](=O)[O-])c1 | -0.45 | 4 | 17 | 23 | -0.23
CCn1c(SC/C=C/c2ccccc2)nnc1-c1cccs1 | / | 8 | 7 | 19 | /
COc1ccc(-c2coc3c(CN4CCOCC4)c(O)ccc3c2=O)cc1 | -0.041 | / | / | -336 | /
CCc1nnc(NC(=O)C2=CCN(S(=O)(=O)c3ccccc3)CC2)s1 | 1.1 | / | / | -32 | -0.0064
Cc1nc2ccc(NC(=O)COc3ccccc3)cc2s1 | -1 | -5 | 74* | -12 | 0.76
COc1ccccc1-n1c(SCC(=O)OC(C)C)nc2cccnc21 | / | / | / | 1 | /
Cc1ccc(Nc2c(-c3ccccc3O)nc3ncccn23)cc1 | 1.8 | / | / | -31 | -1.3
